Calls of active or inactive are those of the source.

Experiment [1] deals with PRMT1 (protein arginine N-methyltransferase 1). In words: PRMT1 binders on small-molecule microarrays, primary screen, biochemical, small-molecule microarray, 635 nm fluorescence (AID 1088).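 Note: binding of Prmt1 protein to compounds spotted on small-molecule microarray slides.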 The following applies: small-molecule microarray binding, higher = more signal.
A short description of experiment [2]: yeast growth modulation, basal conditions, primary screen, YJM789 clinical isolate, OD600, 24 h (AID 1089).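 Note: growth of clinical yeast isolate S. cerevisiae YJM 789 seeded 1000 cells per well; test concentration not given here.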 The following applies: S. cerevisiae YJM789 growth, higher = more signal, called active from +8 up or from −8 down.
The nature of experiment [3]: fission yeast growth modulation, primary screen, strain 972, OD600, 24 h, no modulator (AID 1090).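 Note: basal condition with compound alone and no growth modifier present; test concentration not given here.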 Particulars: S. pombe 972 growth, higher = more signal, called active from +8 up or from −8 down.
Experiment [4] in a line: S. cerevisiae growth modulation with rapamycin, primary screen, strain BY4716, OD600, 96 h (AID 1091). Note: test concentration not given here. The following applies: higher = more signal, called active from +8 up or from −8 down.
Experiment [5] addresses Torsin-1A-interacting protein 2 (Homo sapiens) (UniProt Q8NFQ8). In words: LULL1 binders on small-molecule microarray, primary screen, cell lysate, human LULL1 lysate, 635/667 nm fluorescence (AID 1092).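 Note: probe is lysate of COS7 cells overexpressing human LULL1; score merges per-feature 667 nm fluorescence with signal-to-noise.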 The following applies: hLULL1 lysate binding, 635 nm fluorescence, higher = more signal.
The nature of experiment [6]: E. coli growth modulation, two-sided OD650, primary screen, E. coli filamentation project, strain DRC41, 24 h (AID 1093).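 Note: MC1000 strain lacking acrAB efflux and sulA so SOS filamentation is blocked; test concentration not given here.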 The following applies: OD650, 24 h, higher = more signal, called active from +8 up or from −8 down.
The nature of experiment [7]: small-molecule microarray binders of probe aLefty2, primary screen, biochemical, biotinylated probe, 635/667 nm fluorescence (AID 1094).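 Note: score merges spot fluorescence near 667 nm with spot signal-to-noise ratio.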 The following applies: higher = more signal.
For experiment [8], the system named is Noggin (protein binding on small-molecule microarray). Put plainly: Noggin binders on small-molecule microarray, primary screen, biochemical, 635/667 nm fluorescence (AID 1095).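 Note: score merges 667 nm feature fluorescence with signal to noise over triplicate slides.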 Particulars: 635 nm fluorescence, higher = more signal.
The target in experiment [9] is Neurogenic locus notch homolog protein 3 (Homo sapiens) (UniProt Q9UM47). Put plainly: NOTCH3 binders on small-molecule microarray, primary screen, biochemical, 635/667 nm fluorescence (AID 1096). The following applies: NOTCH3 binding, 635 nm fluorescence, higher = more signal.
The nature of experiment [10]: small-molecule microarray binders of probe aEGFR, primary screen, biochemical, biotinylated probe, 635/667 nm fluorescence (AID 1097).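 Note: probe is a biotinylated anti-EGFR antibody binding compounds printed on slides; score combines fluorescence near 667 nm and signal to noise of each spot.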 Particulars: higher = more signal.
Experiment [11] relates to Plasmodium falciparum Sir2 (PF13_0152, Sir2A). Put plainly: pfSir2 binders on small-molecule microarrays, primary screen, biochemical, small-molecule microarray, 635 nm fluorescence (AID 1098).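 Note: score merges spot fluorescence intensity with its signal-to-noise ratio.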 The following applies: small-molecule microarray binding, fluorescence 635 nm; higher = more signal.
The nature of experiment [12]: small-molecule microarray binders of probe aDKK1, primary screen, biochemical, biotinylated probe, 635/667 nm fluorescence (AID 1099).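 Note: score merges 667nm spot fluorescence with signal to noise across triplicate slides; reference of the scale not given here.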 The following applies: higher = more signal.
The nature of experiment [13]: small-molecule microarray binders of probe aCHRDL2, primary screen, biochemical, biotinylated probe, 635/667 nm fluorescence (AID 1100). The following applies: higher = more signal.
Experiment [14] is described as follows: splicing luciferase reporter signal modulators, primary screen, spliceosome inhibition project, cell-based, HEK293, splice +/- reporter (AID 1101).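 Note: HEK293 cells carrying a splicing-competent luciferase reporter gene; test concentration not given here.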 Particulars: luminescence, 24 h, higher = more signal, called active from +8 up or from −8 down. (In a reporter assay the amount or activity of a reporter protein is the signal.)
The target of experiment [15] is Fibroblast growth factor 10 (Homo sapiens) (UniProt O15520). Put plainly: FGF10 binders on small-molecule microarrays, primary screen, biochemical, small-molecule microarray, 635 nm fluorescence (AID 1102). The following applies: FGF10 binding, fluorescence 635 nm, higher = more signal.
Experiment [16] concerns glycogen synthase kinase-3 (GSK3A per assay name; protocol says GSK3B). Put plainly: GSK3 binders on small-molecule microarrays, primary screen, biochemical, small-molecule microarray, 635 nm fluorescence, GSK3A (AID 1103). Note: the record names both GSK3A and GSK3B. The following applies: small-molecule microarray binding, fluorescence 635 nm; higher = more signal.
Experiment [17] deals with Epidermal growth factor receptor (Homo sapiens) (UniProt P00533). Put plainly: EGFR binders on small-molecule microarrays, primary screen, biochemical, small-molecule microarray, 635 nm fluorescence (AID 1104).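 Note: score merges 667 nm emission intensity with spot signal to noise over triplicate slides.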 Particulars: EGFR binding, higher = more signal.
In experiment [18] the target is Follistatin-related protein 3 (Homo sapiens) (UniProt O95633). In words: FSTL3 binders on small-molecule microarrays, primary screen, biochemical, small-molecule microarray, 635 nm fluorescence (AID 1105).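 Note: score merges emission near 667 nm and signal to noise per printed spot across three slides.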 The following applies: FSTL3 binding, higher = more signal.
In experiment [19] the target is Dickkopf-related protein 1 (Homo sapiens) (UniProt O94907). Put plainly: DKK1 binders on small-molecule microarrays, primary screen, biochemical, small-molecule microarray, 635 nm fluorescence scan (AID 1106).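 Note: score merges emission near 667 nm with signal to noise over three replicate slides.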 The following applies: DKK1 binding, higher = more signal.
Experiment [20] concerns Inhibin beta A chain (activin A). Put plainly: INHBA (activin A) binders on microarrays, primary screen, biochemical, small-molecule microarray, 635 nm fluorescence scan (AID 1107).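 Note: mouse activin A protein probed at 4.33 µg/mL on printed slides; score merges bound-protein fluorescence near 667 nm with spot signal-to-noise.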 The following applies: small-molecule microarray binding, higher = more signal.

Chain of Follistatin-related protein 3 (Homo sapiens) (O95633 whole entry, looked up): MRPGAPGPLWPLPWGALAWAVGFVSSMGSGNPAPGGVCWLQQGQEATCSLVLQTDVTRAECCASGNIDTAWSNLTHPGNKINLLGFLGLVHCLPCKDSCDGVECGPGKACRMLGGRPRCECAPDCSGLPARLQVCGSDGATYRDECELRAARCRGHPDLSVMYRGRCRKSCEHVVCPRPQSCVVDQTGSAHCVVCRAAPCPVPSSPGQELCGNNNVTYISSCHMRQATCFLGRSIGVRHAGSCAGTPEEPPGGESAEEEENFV
Chain of Neurogenic locus notch homolog protein 3 (Homo sapiens) (Q9UM47 whole entry, looked up): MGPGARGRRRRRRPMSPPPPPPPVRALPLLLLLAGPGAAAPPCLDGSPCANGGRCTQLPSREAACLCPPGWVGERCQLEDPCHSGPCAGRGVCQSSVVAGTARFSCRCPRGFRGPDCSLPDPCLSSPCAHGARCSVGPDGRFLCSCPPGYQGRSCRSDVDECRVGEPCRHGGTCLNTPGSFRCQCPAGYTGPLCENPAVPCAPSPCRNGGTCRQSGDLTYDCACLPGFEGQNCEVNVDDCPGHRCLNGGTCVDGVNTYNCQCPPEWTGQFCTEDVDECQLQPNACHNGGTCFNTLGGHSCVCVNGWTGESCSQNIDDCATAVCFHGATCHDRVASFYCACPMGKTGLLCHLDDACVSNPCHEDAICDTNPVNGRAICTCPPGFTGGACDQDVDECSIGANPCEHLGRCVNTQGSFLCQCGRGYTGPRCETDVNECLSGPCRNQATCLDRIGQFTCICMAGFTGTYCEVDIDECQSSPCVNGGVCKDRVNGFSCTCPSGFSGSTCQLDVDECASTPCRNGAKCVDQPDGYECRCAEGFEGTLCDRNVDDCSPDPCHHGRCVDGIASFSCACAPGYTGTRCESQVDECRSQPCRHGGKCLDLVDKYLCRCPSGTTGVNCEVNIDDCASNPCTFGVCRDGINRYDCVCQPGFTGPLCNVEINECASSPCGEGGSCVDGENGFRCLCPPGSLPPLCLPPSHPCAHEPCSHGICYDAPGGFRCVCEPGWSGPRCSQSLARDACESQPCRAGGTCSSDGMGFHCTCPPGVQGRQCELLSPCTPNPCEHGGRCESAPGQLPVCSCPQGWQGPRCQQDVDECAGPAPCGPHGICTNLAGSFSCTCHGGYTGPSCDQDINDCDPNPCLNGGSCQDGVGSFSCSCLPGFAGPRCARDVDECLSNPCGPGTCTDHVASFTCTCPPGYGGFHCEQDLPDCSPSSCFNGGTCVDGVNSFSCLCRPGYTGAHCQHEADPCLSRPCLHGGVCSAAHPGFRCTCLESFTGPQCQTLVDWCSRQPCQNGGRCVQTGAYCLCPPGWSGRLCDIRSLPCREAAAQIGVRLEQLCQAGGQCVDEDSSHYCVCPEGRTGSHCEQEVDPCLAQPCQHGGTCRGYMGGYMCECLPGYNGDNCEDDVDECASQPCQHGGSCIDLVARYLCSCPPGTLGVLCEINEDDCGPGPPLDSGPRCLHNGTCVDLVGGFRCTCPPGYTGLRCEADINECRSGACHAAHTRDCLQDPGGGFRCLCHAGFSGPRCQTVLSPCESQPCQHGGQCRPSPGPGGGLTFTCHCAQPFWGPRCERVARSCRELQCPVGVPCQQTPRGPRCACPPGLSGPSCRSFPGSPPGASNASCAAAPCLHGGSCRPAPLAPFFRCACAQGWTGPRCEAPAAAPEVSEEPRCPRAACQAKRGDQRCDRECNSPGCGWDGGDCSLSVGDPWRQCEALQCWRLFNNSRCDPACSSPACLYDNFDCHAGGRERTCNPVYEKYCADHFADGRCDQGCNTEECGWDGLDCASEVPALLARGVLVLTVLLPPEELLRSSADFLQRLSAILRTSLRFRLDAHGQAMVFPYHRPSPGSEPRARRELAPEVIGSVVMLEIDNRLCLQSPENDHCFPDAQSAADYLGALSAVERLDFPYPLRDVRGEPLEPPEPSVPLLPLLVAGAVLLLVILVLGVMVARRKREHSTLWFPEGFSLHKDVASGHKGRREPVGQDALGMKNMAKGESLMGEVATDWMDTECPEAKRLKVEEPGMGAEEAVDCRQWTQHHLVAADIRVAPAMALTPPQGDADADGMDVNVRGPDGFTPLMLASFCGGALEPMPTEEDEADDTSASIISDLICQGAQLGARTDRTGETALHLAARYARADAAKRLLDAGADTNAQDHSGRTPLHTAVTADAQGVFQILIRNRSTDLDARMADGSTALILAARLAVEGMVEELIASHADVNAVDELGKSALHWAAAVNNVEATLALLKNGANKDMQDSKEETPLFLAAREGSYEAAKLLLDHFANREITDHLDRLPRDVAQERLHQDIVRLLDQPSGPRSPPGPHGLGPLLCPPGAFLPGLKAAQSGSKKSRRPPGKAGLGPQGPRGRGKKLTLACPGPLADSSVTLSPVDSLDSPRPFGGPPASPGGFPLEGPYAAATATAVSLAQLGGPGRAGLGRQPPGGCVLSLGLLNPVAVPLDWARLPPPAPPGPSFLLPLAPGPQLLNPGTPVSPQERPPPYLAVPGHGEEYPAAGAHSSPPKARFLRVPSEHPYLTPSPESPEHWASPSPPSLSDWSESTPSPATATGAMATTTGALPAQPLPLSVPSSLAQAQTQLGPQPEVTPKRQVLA
Chain of Torsin-1A-interacting protein 2 (Homo sapiens) (Q8NFQ8 whole entry, looked up): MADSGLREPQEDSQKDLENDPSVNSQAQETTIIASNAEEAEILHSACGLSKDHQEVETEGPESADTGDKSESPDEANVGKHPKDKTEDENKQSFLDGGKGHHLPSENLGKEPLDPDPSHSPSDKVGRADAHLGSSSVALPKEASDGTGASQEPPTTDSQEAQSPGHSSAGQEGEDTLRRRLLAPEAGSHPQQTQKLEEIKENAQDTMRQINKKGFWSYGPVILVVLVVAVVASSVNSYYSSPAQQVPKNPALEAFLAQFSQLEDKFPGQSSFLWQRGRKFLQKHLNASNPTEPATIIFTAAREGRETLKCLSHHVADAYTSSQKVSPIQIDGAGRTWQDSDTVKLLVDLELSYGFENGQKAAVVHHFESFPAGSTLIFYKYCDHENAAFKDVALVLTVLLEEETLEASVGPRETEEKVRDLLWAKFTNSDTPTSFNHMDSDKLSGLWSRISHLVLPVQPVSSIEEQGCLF
Chain of Dickkopf-related protein 1 (Homo sapiens) (O94907 whole entry, looked up): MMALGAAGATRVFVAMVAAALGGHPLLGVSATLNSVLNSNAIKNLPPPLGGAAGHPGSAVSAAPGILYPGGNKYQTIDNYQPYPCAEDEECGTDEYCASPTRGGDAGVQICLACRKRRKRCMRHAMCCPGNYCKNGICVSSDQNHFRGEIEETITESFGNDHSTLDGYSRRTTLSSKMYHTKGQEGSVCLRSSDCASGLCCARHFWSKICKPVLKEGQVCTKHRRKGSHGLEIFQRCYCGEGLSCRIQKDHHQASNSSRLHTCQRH
Chain of Fibroblast growth factor 10 (Homo sapiens) (O15520 whole entry, looked up): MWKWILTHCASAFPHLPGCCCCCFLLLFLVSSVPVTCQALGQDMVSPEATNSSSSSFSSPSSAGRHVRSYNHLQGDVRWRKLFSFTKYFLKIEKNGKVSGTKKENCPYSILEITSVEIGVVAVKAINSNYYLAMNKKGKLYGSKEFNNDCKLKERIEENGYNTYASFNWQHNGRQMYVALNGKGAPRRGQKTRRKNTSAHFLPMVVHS
Chain of Epidermal growth factor receptor (Homo sapiens) (P00533 whole entry, looked up): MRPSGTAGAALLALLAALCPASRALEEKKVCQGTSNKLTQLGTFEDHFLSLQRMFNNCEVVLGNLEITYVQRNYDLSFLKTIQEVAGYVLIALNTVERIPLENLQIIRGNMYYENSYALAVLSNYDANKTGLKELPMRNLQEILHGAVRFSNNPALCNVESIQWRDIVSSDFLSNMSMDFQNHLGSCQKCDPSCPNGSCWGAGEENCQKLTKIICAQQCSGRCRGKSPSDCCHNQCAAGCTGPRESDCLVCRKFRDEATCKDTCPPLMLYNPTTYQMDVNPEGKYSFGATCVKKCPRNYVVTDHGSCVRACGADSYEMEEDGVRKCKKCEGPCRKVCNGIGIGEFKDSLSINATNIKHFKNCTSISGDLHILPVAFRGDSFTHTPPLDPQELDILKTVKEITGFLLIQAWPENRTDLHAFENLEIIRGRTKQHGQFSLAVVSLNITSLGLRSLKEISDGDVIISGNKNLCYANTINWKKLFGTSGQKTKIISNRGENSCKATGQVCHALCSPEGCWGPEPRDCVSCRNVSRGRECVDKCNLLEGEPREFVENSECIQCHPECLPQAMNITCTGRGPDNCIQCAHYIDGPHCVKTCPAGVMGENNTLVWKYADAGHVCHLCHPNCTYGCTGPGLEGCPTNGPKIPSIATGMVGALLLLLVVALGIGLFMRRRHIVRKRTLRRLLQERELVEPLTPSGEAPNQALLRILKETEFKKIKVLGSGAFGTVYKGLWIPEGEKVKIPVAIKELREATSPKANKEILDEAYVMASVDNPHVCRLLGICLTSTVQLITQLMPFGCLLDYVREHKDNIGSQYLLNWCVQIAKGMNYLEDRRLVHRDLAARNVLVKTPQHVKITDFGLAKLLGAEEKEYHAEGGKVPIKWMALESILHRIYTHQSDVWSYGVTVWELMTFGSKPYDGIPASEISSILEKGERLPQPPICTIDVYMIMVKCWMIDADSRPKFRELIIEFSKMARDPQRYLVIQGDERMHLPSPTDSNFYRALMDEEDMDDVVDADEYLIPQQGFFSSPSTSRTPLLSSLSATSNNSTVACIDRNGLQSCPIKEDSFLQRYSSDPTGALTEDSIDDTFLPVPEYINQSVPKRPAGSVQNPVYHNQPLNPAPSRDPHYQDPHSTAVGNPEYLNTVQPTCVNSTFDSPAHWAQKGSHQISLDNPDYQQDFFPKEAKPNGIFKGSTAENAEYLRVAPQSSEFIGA

Turning to `O=C1NC(=O)C2C1C=CC(C(O)Cc1ccccc1)N2Nc1ccccn1` (stereo not given), the composite z-score turned out to be 0.185 in experiment [1]; 2.31 in experiment [5]; 0.101 in experiment [7]; 0.0356 in [8]; 0.504 in experiment [9]; 0.0026 in experiment [10]. Further, the composite z-score in [11] is 0.0468; in [12], 0.133; in [13], -0.321; in [15], 0.156; in [16], 0.0157; in [17], 0.377. Moreover, the figures for the composite z-score in experiment [18], in experiment [19] and in experiment [20] were 0.233, 0.0833 and 0.97, respectively. The z-score in experiment [2] was -0.47 (inactive); in experiment [3], 1.21 (inactive); in [4], -1.22 (inactive); in experiment [6], 0.297 (inactive); in [14], -0.818 (inactive).
Take `CC(CCN1CCCCc2nc(C)c(C)cc21)=NOC(C)CN1CCCCc2nc(C)c(C)cc21` (stereo not given): the composite z-score was 1.52 in [1]; 2.37 in experiment [5]; -0.0101 in [7]; 1.04 in experiment [8]; 1.07 in [9]; 0.272 in [10]. For the same compound, the composite z-score in experiment [11] is 1.62; in [12], -0.142; in experiment [13], -0.595; in experiment [15] it was 1.07; in [16], 1.33; in [17] it was 1.58. Also, the figures for the composite z-score in experiment [18], in [19] and in [20] were 1.42, 1.68 and 0.908, respectively. For the same compound, the z-score was -1.32 (inactive) in [2]; -1.49 (inactive) in experiment [3]; 0.187 (inactive) in [4]; -0.0919 (inactive) in [6]; 0.127 (inactive) in experiment [14].
In the case of `COc1ccccc1CN1C(=O)c2ccccc2[C@@H](C(=O)NCC(F)(F)F)[C@@H]1c1ccc(CO)cc1`, the composite z-score in experiment [1] was 1.55; in [5], 2.37; in experiment [7], -0.107; in experiment [8] it was 1.11; in [9], 1.06; in [10] it was -0.179. The composite z-score in [11] was 1.68; in experiment [12], -0.139; in experiment [13], 0.245; in experiment [15], 0.956; in [16] it was 0.715; in [17] it was 0.0304. For the same compound, the composite z-score in [18] came out at 0.941; in [19] it was 0.0666; in experiment [20], 0.218. In addition, the z-score in experiment [2] is 0.21 (inactive); in [3], 0.74 (inactive); in experiment [4], -0.296 (inactive); in experiment [6] it was 1.49 (inactive); in experiment [14], -0.14 (inactive).
As to `O=C1C[C@@H](O)[C@@H](O)[C@@H]2[C@@H]3C(=O)N(c4ccc(F)cc4F)C(=O)[C@@H]3CC[C@@H]12`, the composite z-score is 0.306 in experiment [1]; 0.662 in experiment [5]; 0.0424 in experiment [7]; 0.438 in [8]; 0.65 in experiment [9]; -0.109 in [10]. The composite z-score in [11] is 0.341; in experiment [12], -0.343; in experiment [13], -0.602; in experiment [15] it was 0.627; in experiment [16] it was 0.169; in experiment [17], 0.463. Besides, the composite z-score was 0.447 in experiment [18], 0.612 in experiment [19] and 0.199 in experiment [20]. Besides, the z-score is -0.168 (inactive) in [2]; -0.413 (inactive) in experiment [3]; -0.0694 (inactive) in experiment [4]; 0.315 (inactive) in [6]; 0.337 (inactive) in [14].
For the compound `COc1ccc(O[C@H]2C=C[C@@H](c3ccccc3)O[C@@H]2CON=C[C@@H](C)[C@H](OCc2ccccc2)C(C)C)cc1`, the composite z-score in experiment [1] was -0.28; in [5], -1.14; in [7], -0.235; in experiment [8], -0.347; in experiment [9] it was -1.27; in experiment [10], -0.241. Also, the composite z-score in experiment [11] is -0.369; in experiment [12] it was -0.406; in experiment [13] it was -0.17; in experiment [15], -1.11; in experiment [16], -1.04; in experiment [17], -0.805. Also, the composite z-score in experiment [18] is -0.761; in experiment [19], -0.733; in experiment [20], 0.272. For the same compound, the z-score was 0.706 (inactive) in [2]; -0.564 (inactive) in experiment [3]; 0.314 (inactive) in experiment [4]; -0.349 (inactive) in experiment [6]; 0.275 (inactive) in [14].

Values taken from PubChem BioAssay.
